Measured values as given in PubChem BioAssay AID1159580 (chemical genetic matrix, 2015).
Where “and” joins values, the source holds several entries; their conditions need not be identical. Equal values may be shown once. Out of some 5,500 compounds screened, about 2,000 (36%) were called active. Not shown: some 18% with an inconclusive outcome. Rule as the data show it: active = normalized growth mostly below about 0.91 (no sharp cut-off); inconclusive = no clear call, values can overlap the other calls; inactive = mostly above about 0.92. The list shows a part of the results.

Test: chemical genetic growth profiling, strain panel (AID 1159580);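 also: tested at 20 µM; growth read once vehicle control cultures reached saturation at 30 °C; 1 = growth at the plate median or of vehicle wells; lower values mean less growth of the strain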
Conditions: S. cerevisiae deletion strains, growth OD

Measured: normalized growth

CCCCOC(=O)c1ccccc1C(=O)OCCCC
inactive: locus YAL013W, strain DEP1, active compounds read low 0.988 | locus YAL021C, strain ccr4, active compounds read low 0.979 | locus YAL026C, strain drs2, active compounds read low 0.989 | locus YAL030W, strain snc1, active compounds read low 0.979 | locus YBL061C, strain skt5, active compounds read low 0.986 | locus YBR009C, strain hhf1, active compounds read low 0.968 | locus YBR021W, strain FUR4, active compounds read low 0.955 | locus YBR023C, strain chs3, active compounds read low 0.98 | locus YBR171W, strain sec66, active compounds read low 0.959 | locus YBR229C, strain ROT2, active compounds read low 0.981 | locus YBR231C, strain swc5, active compounds read low 0.983 | locus YBR279W, strain paf1, active compounds read low 0.994 | locus YCL011C, strain gbp2, active compounds read low 0.979 | locus YCL016C, strain dcc1, active compounds read low 0.985 | locus YCL029C, strain bik1, active compounds read low 0.976 | locus YCL061C, strain MRC1, active compounds read low 0.984 | locus YCL069W, strain vba3, active compounds read low 0.985 | locus YCR088W, strain abp1, active compounds read low 0.98 | locus YDL005C, strain med2, active compounds read low 0.97 | locus YDL035C, strain GPR1, active compounds read low 0.986 | locus YDL040C, strain nat1, active compounds read low 0.985 | locus YDL074C, strain BRE1, active compounds read low 0.984 | locus YDL101C, strain DUN1, active compounds read low 0.986 | locus YDL134C, strain PPH21, active compounds read low 0.988 | locus YDL185W, strain tfp1, active compounds read low 0.961 | locus YDL192W, strain arf1, active compounds read low 0.983 | locus YDR001C, strain nth1, active compounds read low 0.984 | locus YDR069C, strain doa4, active compounds read low 0.983 | locus YDR101C, strain arx1, active compounds read low 0.984 | locus YDR137W, strain rgp1, active compounds read low 0.905 | locus YDR150W, strain NUM1, active compounds read low 0.989 | locus YDR159W, strain sac3, active compounds read low 0.993 | locus YDR162C, strain NBP2, active compounds read low 0.976 | locus YDR195W, strain ref2 1.07 | locus YDR297W, strain sur2, active compounds read low 0.984 | locus YDR318W, strain mcm21, active compounds read low 0.979 | locus YDR334W, strain swr1, active compounds read low 0.991 | locus YDR335W, strain msn5, active compounds read low 0.992 | locus YDR388W, active compounds read low 0.961 | locus YDR392W, strain spt3, active compounds read low 0.941 | locus YDR502C, strain sam2, active compounds read low 0.977 | locus YEL003W, strain gim4, active compounds read low 0.987 | locus YEL037C, strain rad23, active compounds read low 0.992 | locus YEL061C, strain CIN8 (second series), active compounds read low 0.989 | locus YEL061C, strain CIN8, active compounds read low 0.992 | locus YER015W, strain faa2, active compounds read low 0.986 | locus YER016W, strain bim1, active compounds read low 0.986 | locus YER110C, active compounds read low 0.974 | locus YER111C, strain swi4, active compounds read low 0.999 | locus YER155C, strain BEM2 (second series), active compounds read low 0.968 | locus YER155C, strain BEM2, active compounds read low 0.98 | locus YER167W, strain BCK2, active compounds read low 0.981 | locus YFR010W, strain ubp6, active compounds read low 0.998 | locus YGL078C, strain dbp3, active compounds read low 0.982 | locus YGL086W, strain mad1, active compounds read low 0.98 | locus YGL167C, strain pmr1, active compounds read low 0.957 | locus YGL173C, strain kem1, active compounds read low 0.98 | locus YGL227W, strain vid30, active compounds read low 0.984 | locus YGL240W, strain doc1, active compounds read low 0.973 | locus YGL248W, strain PDE1, active compounds read low 0.976 | locus YGL253W, strain hxk2, active compounds read low 0.987 | locus YGR078C, strain PAC10, active compounds read low 0.981 | locus YGR135W, strain pre9, active compounds read low 0.988 | locus YGR229C, strain SMI1, active compounds read low 0.948 | locus YGR252W, strain gcn5, active compounds read low 0.992 | locus YHR013C, strain ard1, active compounds read low 1.03 | locus YHR027C, strain rpn1, active compounds read low 0.987 | locus YHR030C, strain SLT2, active compounds read low 0.969 | locus YHR079C, strain IRE1 (second series), active compounds read low 0.972 | locus YHR079C, strain IRE1, active compounds read low 0.962 | locus YHR094C, strain hxt1, active compounds read low 0.973 | locus YHR129C, strain ARP1, active compounds read low 0.996 | locus YHR142W, strain chs7, active compounds read low 0.944 | locus YHR200W, strain rpn10, active compounds read low 0.985 | locus YIL066C, strain RNR3, active compounds read low 0.972 | locus YIL073C, strain SPO22, active compounds read low 0.867 | locus YIL125W, strain kgd1, active compounds read low 0.988 | locus YIR030C, strain dcg1, active compounds read low 0.978 | locus YJL092W, strain hpr5, active compounds read low 0.98 | locus YJL095W, strain BCK1 (second series), active compounds read low 0.985 | locus YJL095W, strain BCK1, active compounds read low 0.979 and 0.96 | locus YJL115W, strain asf1, active compounds read low 0.988 | locus YJL129C, strain trk1, active compounds read low 0.886 | locus YJL134W, strain LCB3, active compounds read low 0.984 | locus YJL154C, strain vps35, active compounds read low 0.985 | locus YJL164C, strain tpk1, active compounds read low 0.961 | locus YJL166W, strain qcr8, active compounds read low 0.974 | locus YJL168C, strain set2, active compounds read low 0.985 | locus YJL187C, strain SWE1 (second series), active compounds read low 0.968 | locus YJL187C, strain SWE1, active compounds read low 0.983 | locus YJR043C, strain POL32, active compounds read low 0.982
